In the supplement of paper PMC11417369:
± gives the standard deviation of the averaged measurements. Over roughly 25,000 sequences, “ln(normalized median fluorescence intensity)” has its median near 8.6; the highest 2% begin near 10. Shown is part of a subset that was picked to be rich in the highest values.

These sequences were tested on PfAP2-EXP AP2 domain (GST-tagged) (assay: gcPBM binding intensity (ln(normalized median fluorescence intensity)); higher = stronger DNA binding).
Outline: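 For binding intensity, the highest Masliner-normalised natural-log median intensity across replicate spots of either probe orientation was taken. Protein bound to the array was stained with Alexa488 anti-GST antibody and scanned at 488 nm. The protein, GST-tagged P. falciparum DNA-binding domains from E. coli at about 25 μg on average, had been applied for 1 h to an Agilent 4 × 180k array of primer-extended double-stranded 36-bp intergenic genomic probes and negative controls.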
In the case of “TATATATATATATAATGTACATATATATAATATACA [XGTACX_site1552]”, the “gcPBM binding intensity (ln)” value is reported as 10.1 ± 0.27.
In the case of “AAAAAAAAAAAAAAAACACACATGTATACTAGAATA [CACACA_site7108]”, the “gcPBM binding intensity (ln)” value is reported as 8.67 ± 0.31.
“ATATATATATATATATGTACTTATTAAGATTAAAAA [XGTACX_site61]” was tested, and the “gcPBM binding intensity (ln)” value was 10.2 ± 0.2.
With “ATTCTAATCATATACACACCCATATATATATATATA [CACACA_site1774]” the “gcPBM binding intensity (ln)” value was 10.3 ± 0.3.
For “CACAAACACCCAAACACACACACACCGACATACATA [CACACA_site4410]”, the “gcPBM binding intensity (ln)” value was 8.41 ± 0.54.
“AAAATTAATTATTACAAAAATGAAAAGACATATTTT [GTGCAC_negctrl_site735]” was tested, and the “gcPBM binding intensity (ln)” value was 8.23 ± 0.38.
“CTGTATAAAACCAATGCATGTAAATATATTAATATA [TGCATGCA_site511]” was tested, and the “gcPBM binding intensity (ln)” value was 9.1 ± 0.42.
With “TTATACACAAAAAAAAAAATATATATATATATATAT [XGTACX_negctrl_site5]” the “gcPBM binding intensity (ln)” value was 10.2 ± 0.61.
“TTTTGTTTAAAAAAAAAAAACAAAAAAAAGCAATTA [CACACA_negctrl_site314]” was tested, and the “gcPBM binding intensity (ln)” value was 8.32 ± 0.51.
For “ATATATATATATATATGTACTTATTTATTTATATTA [XGTACX_site4646]”, the “gcPBM binding intensity (ln)” value was 10.3 ± 0.39.
“ATTTCCCCTTTTTATTGTACATTTTTATTTGTTACT [XGTACX_site4845]” was tested, and the “gcPBM binding intensity (ln)” value was 9.14 ± 0.64.
For “AGCTCTCAAAATTATTCACACGTGTCCTGTTATATA [CACACA_site5415]”, the “gcPBM binding intensity (ln)” value was 9.26 ± 0.47.
For TATATATATATAATAGTGCATAAATAAATATATAAA, the “gcPBM binding intensity (ln)” value was 9.65 ± 0.057.
With “CACCCACCCACATACACACACATACACATATATATA [CACACA_site1722]” the “gcPBM binding intensity (ln)” value was 9.3 ± 0.45.
In the case of “ATATATCATGAACCTTGTACGTATATATATATATAT [XGTACX_site239]”, the “gcPBM binding intensity (ln)” value is reported as 10.2 ± 0.23.
With “TATATGGAGAGATATGCACACTGTATGAATGCCCCC [CACACA_site8853]” the “gcPBM binding intensity (ln)” value was 10.3 ± 0.33.
With “TCTGTGTTTTTGGGTACACACAAATAGCTTGTATAT [CACACA_site4002]” the “gcPBM binding intensity (ln)” value was 8.72 ± 0.19.
In the case of “AAAAAAAAAAAGAAGGGTACATATTATATATAATAT [XGTACX_site6204]”, the “gcPBM binding intensity (ln)” value is reported as 8.59 ± 0.48.
With “TGTCATTTAATTTTTTGTACGAAAAAAACATATAAA [XGTACX_site4952]” the “gcPBM binding intensity (ln)” value was 8.6 ± 0.24.
“TTCAAAATATATATTTGTACATATAGGATCTTTTTC [XGTACX_site4500]” was tested, and the “gcPBM binding intensity (ln)” value was 8.41 ± 0.45.
“AAAAAAAAAAAAAAAACACACAAACATCAAATTACT [CACACA_site6950]” was tested, and the “gcPBM binding intensity (ln)” value was 8.69 ± 0.24.
“TTTTTATGAAAATAAACACACGATTTATTATATATA [CACACA_site1311]” was tested, and the “gcPBM binding intensity (ln)” value was 8.27 ± 0.34.
“TATAAATATACACCCACACACATATATAAATAAATA [CACACA_site7717]” was tested, and the “gcPBM binding intensity (ln)” value was 8.93 ± 0.79.
With “ATATAAATAAAAAAAAGTACATAATATATAAAAATA [XGTACX_site3065]” the “gcPBM binding intensity (ln)” value was 8.72 ± 0.33.
With “TTTTTAATTTTTTGTTGTACATATAATATATTATTA [XGTACX_site4903]” the “gcPBM binding intensity (ln)” value was 8.6 ± 0.27.
With “AAAACAAAATAGGGAACACACACATGTCAATATATA [CACACA_site8834]” the “gcPBM binding intensity (ln)” value was 8.88 ± 0.41.
In the case of “TATATATATATATACACACACACACCGATATATATA [CACACA_site8813]”, the “gcPBM binding intensity (ln)” value is reported as 10.3 ± 0.41.
For “ATATATATATATATATGTACACAGGACAATAATCCT [XGTACX_site6383]”, the “gcPBM binding intensity (ln)” value was 10.2 ± 0.33.
“CATCCAAAAATATTATGTACTAAATTTGGATGTATT [XGTACX_site3954]” was tested, and the “gcPBM binding intensity (ln)” value was 8.48 ± 0.47.
In the case of “AAAATATATTCAACTTGTACATATATATATATATAT [XGTACX_site7629]”, the “gcPBM binding intensity (ln)” value is reported as 10.3 ± 0.13.
For “AAAAAAAAAGAAAAATGTACATACATAAATATATAT [XGTACX_site5664]”, the “gcPBM binding intensity (ln)” value was 8.57 ± 0.45.
In the case of TTATTATTATTACTAGTGCATTAATTATATATGTAA, the “gcPBM binding intensity (ln)” value is reported as 8.72 ± 0.13.
In the case of “ATTCATTTTTTGGGGGGTACACCCTTTTAAACATTT [XGTACX_site4797]”, the “gcPBM binding intensity (ln)” value is reported as 10.3 ± 0.48.
In the case of “AAAAAAAAGAAACACACACACATACACATAAATATA [CACACA_site3807]”, the “gcPBM binding intensity (ln)” value is reported as 8.79 ± 0.47.
“GGACAAGTTTTTTACATAAATAAAAAAAATAAAAAA [XGTACX_negctrl_site125]” was tested, and the “gcPBM binding intensity (ln)” value was 8.44 ± 0.42.
For “CCCTCTTCTCTCATATCACACATGTCATCCTTATCC [CACACA_site5078]”, the “gcPBM binding intensity (ln)” value was 9.15 ± 0.42.
In the case of “TTCTTCTGTTTTATTACACACCATTTTGTGTATACA [CACACA_site7059]”, the “gcPBM binding intensity (ln)” value is reported as 8.96 ± 0.35.
For “CCCCCCCACAGACACACACACATACATACCACATAT [CACACA_site2306]”, the “gcPBM binding intensity (ln)” value was 10.3 ± 0.014.
“AATTAAAAAATTATCACACATATATATATATATATA [CACACA_site5789]” was tested, and the “gcPBM binding intensity (ln)” value was 10.3 ± 0.52.
“AAAATCTAGGTATTTATACACACTAAAATAATATAC [CACACA_site623]” was tested, and the “gcPBM binding intensity (ln)” value was 8.52 ± 0.3.
In the case of “TATACATATTTGTATTGTACATAAACTAAATCTTCA [XGTACX_site610]”, the “gcPBM binding intensity (ln)” value is reported as 8.21 ± 0.36.
For “TTTTGATATATGAATATTAAGTTATATAATATTTTA [TGCATGCA_negctrl_site39]”, the “gcPBM binding intensity (ln)” value was 7.92 ± 0.28.
For “TACAAAAAAATAAATAATAAAAAAAAATATATATAA [XGTACX_negctrl_site344]”, the “gcPBM binding intensity (ln)” value was 8.38 ± 0.38.
“TATATTTATTTATACACATGCATATTTTAAGGGCTC [TGCATGCA_site885]” was tested, and the “gcPBM binding intensity (ln)” value was 8.72 ± 0.4.
“ATAAAAAAAGGACACACACACATATATATATATATA [CACACA_site5662]” was tested, and the “gcPBM binding intensity (ln)” value was 10.2 ± 0.42.
